# A selection: hits, their analogues and other compounds. The true share with any hit is near 7.3%.
# Tau FP inhib = inhibitors of human tau fibril formation. Potency, µM (highest dose often 57.7 µM), for the others: at the top dose activity, negative = inhibition, actives largely listed as inhibitors. 0.39% of 280,000 active. K18 P301L tau heparin fibrillization, Alexa594 FP, 6 h. P10636; also: nearly all actives have a fitted effect of over 55% in size
# Target sequence (P10636 561-689 P618L limits assumed): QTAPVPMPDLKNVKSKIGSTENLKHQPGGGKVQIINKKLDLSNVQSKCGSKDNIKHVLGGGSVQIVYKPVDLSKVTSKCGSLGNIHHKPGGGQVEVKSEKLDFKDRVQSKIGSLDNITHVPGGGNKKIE
#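 Human tau K18 […] P301L fragment, 15 uM unlabeled plus 0.24 uM Alexa 594-labeled tau (final), with compound and 20 uM heparin in 100 mM sodium acetate pH 7; 6 hr at 37 C, then Alexa 594 FP read.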
# VP16 counter = Gal4-VP16 reporter inhibition counter-screen. Drosophila S2 Gal4-VP16 UAS-luciferase, luminescence, 20 h. Potency, µM (top dose mostly 53.6 µM), inactives show top-dose activity, negative = inhibition, hits mostly inhibitors. 3.5% of 310,000 active;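 also: Gal4-VP16 expression switched on by copper sulfate through the metallothionein promoter; nearly all actives have a fitted effect of over 50% in size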
# Tau ThT inhib = inhibitors of human tau fibril formation, thioflavin T binding. P10636. recombinant tau K18 P301L, heparin-induced fibrillization, ThT fluorescence. Potency, µM (series often up to 57.4 µM), inactives show top-dose activity, negative = inhibition, hits mostly inhibitors. 2.1% of 270,000 active. AID 1460; also: nearly all actives have a fitted effect of over 55% in size
#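 Heparin-induced (20 uM) aggregation of recombinant human K18 P301L tau, 15 uM unlabeled with 0.24 uM labeled, pH 7 acetate buffer, 6 hr at 37 C with compound. Fibrils quantified by 30 uM ThT fluorescence after 1 hr ambient incubation.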
# RORgamma inh = blocks mouse ROR gamma transcriptional activity. P51450. Drosophila S2 Gal4-RORgamma UAS-luciferase reporter, 20 h. Potency, µM (series often up to 53.6 µM), for inactives: at the highest dose activity change, negative = inhibition, most hits filed as inhibitors. 5.4% of 310,000 active. AID 2551; also: nearly all actives have a fitted effect of over 60% in size
# Target sequence (P51450 whole entry, looked up, the tested form may be a part): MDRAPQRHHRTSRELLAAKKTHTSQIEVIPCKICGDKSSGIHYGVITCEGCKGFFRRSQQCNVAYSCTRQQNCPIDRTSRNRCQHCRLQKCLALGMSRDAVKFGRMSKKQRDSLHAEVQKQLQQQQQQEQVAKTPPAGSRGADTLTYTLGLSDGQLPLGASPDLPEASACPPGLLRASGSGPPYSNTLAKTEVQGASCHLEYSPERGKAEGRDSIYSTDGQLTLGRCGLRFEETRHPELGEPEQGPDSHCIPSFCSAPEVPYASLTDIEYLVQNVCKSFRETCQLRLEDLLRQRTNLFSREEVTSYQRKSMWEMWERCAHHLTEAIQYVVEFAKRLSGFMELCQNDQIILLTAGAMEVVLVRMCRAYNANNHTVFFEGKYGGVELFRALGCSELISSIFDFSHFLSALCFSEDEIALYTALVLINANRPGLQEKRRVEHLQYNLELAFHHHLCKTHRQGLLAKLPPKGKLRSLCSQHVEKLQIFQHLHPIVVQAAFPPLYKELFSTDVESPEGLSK
#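 Luminescence from a UAS-regulated Photinus luciferase reporter in stably transfected Drosophila Schneider cells is measured; decreased signal marks ROR gamma inhibition. Fusion expression is induced by 700 uM copper sulfate for 20 hr.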
# Tau fluor counter = counter-screen for tau fibril formation inhibitors. tau K18 P301L Alexa594 fluorescence, heparin fibrillization. Potency, µM (doses to about 57.7 µM), inactives show at the highest dose activity change, negative = decrease. 0.93% of 280,000 active. AID 1463; also: nearly all actives have a fitted effect of over 55% in size
#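 Human tau K18 P301L (15 uM unlabeled, 0.24 uM Alexa 594-labeled) in 100 mM sodium acetate pH 7 with 20 uM heparin, 6 hr at 37 C. ThT 30 uM added, 1 hr ambient; Alexa 594 FP and total fluorescence read at 555/632 nm.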
# Starred values were filed as active, the others as inactive; ? = inconclusive; . = no result given; [ ] = dose if it differs, or a comment. Calls follow the shape of the dose curve; as a rule, active = well fitted curve in the direction sought with a large enough effect; inconclusive = small, poorly fitted or top-dose-only effect, or another doubt; inactive = no such curve, though single readings can be large; an effect the other way counts as inactive or inconclusive. % is scaled to controls: 0 for no effect and ±100 for the full control effect; potency is read from the fitted curve at half-maximal effect.
SMILES,Tau FP inhib,VP16 counter,Tau ThT inhib,RORgamma inh,Tau fluor counter
CC1CCC2C(=O)N3C(CCC(C)[C@@H]3c3cccc(N4CCOCC4)c3)C(=O)N2C1c1cccc(Br)c1 (some centres not stated),7%[11.6 µM],-5%[10 µM],-28%[11.5 µM],-2%[10 µM],-29%[11.6 µM]
CCOc1ccc(CNC(=S)NCc2ccc(OCC)cc2)cc1,1%,?,-6%,10µM*,-12%
C=CCn1cc(/C=N\NC(=O)c2cc3c(ccc4ccccc43)o2)c2ccccc21,-2%,-22%,?,5.6µM*,?
O=C(NC(=S)N1CCN(c2ccc([N+](=O)[O-])cc2)CC1)c1ccccc1Cl,-6%,1.4µM*,?,0.45µM*,-15%
Cc1nc2ccc(NC(=O)c3cc([N+](=O)[O-])cc([N+](=O)[O-])c3Cl)cc2s1,3%,3.2µM*,0%,?,0%
COc1ccc(C)cc1NC(=O)CSc1ncc2c(n1)-c1ccc(Cl)cc1N(Cc1ccccc1)S2(=O)=O,-7%,.,4%,.,-9%
NC(=O)NNC1=Nc2cccc3cccc1c23,7%,-11%,?,-35%,-13%
COc1cccc(N2CCN(C(=O)CCCCCn3c(=S)[nH]c4cc5c(cc4c3=O)OCO5)CC2)c1,.,-26%,.,2.2µM*,.
COc1ccc2c(c1)C(c1ccc(C)cc1)CC(=O)O2 (configuration not stated),1%[81.3 µM],20%[96.6 µM],-10%[81.4 µM],2%[96.6 µM],-19%[81.3 µM]
O=C(NC(=S)Nc1ccc2oc(=O)ccc2c1)c1cccc(F)c1,.,1%,.,6.3µM*,.
COc1cc(CCNC(=O)CCCn2c(=O)c3cccn3c3cccnc32)cc(OC)c1OC,.,-1%,.,-20%,.
COc1cccc(/C=N/Nc2ncnc(N)c2[N+](=O)[O-])c1OC,2%,?,-13%,?,-8%
COc1ccc(OC)c(S(=O)(=O)N2C(C)CCCC2C)c1 (configuration not stated),-10%,-11%,-7%,-6%,-2%
BrC(=C\c1ccccc1)/C=N/Nc1ccc2nncn2n1,2%,2%,.,-24%,-25%
CCCCNC(=O)c1ccc2c(c1)NC(=O)C(CS(=O)(=O)Cc1cccc(C)c1)N2 (configuration not stated),?,.,18µM*,.,?
Cc1ccc(NC(N)=S)cc1C,-9%,?,2%,?,0%
FC(F)Oc1ccccc1NC(=S)NCc1ccco1,1%,3%,-5%,15%,-5%
COc1ccc(N2C(=O)CC(N(CCc3ccc(OC)c(OC)c3)C(=S)Nc3ccccc3)C2=O)cc1 (configuration not stated),2%,0.79µM*,2%,?,-26%
Cc1ccc([N+](=O)[O-])cc1N=C(c1ccc([N+](=O)[O-])cc1)N1CCOCC1,0%,-8%,-2%,0%,-16%
S=C(N/N=C/c1ccc(Cl)c(Cl)c1)Nc1ccccc1Cl,?,0.79µM*,-16%,0.32µM*,-28%
N=C1/C(=C\c2ccc(OC(=O)c3ccc(F)cc3)cc2)C(=O)N=C2SC(N3CCCC3)=NN12,.,-15%,.,-33%,.
Cc1cccc(N2C(=O)CS/C2=N\NC(=O)c2ccc(Br)cc2)c1C,5%,1%,-4%,-29%,2%
COCCn1c(C)cc(C(=O)CSc2nnc3ccccn23)c1C,-1%,?,-3%,3.2µM*,-4%
COCCCNC(=O)C1CCCN(c2nn3cc(-c4ccc(C)cc4)nc3s2)C1 (configuration not stated),2%,.,?,.,-24%
COC(=O)C1=C(C)NC(=S)NC1/C=C/c1ccccc1 (configuration not stated),2%,16µM*,3%,6.3µM*,-4%
SMILES,Tau FP inhib,VP16 counter,Tau ThT inhib,RORgamma inh,Tau fluor counter
CCOc1cccc(=O)c2c(C)n(C)c(C)c12,-14%,-6%,16µM*,-30%,-15%
Cc1ccc(C(=O)Nc2ccc3c(c2)CCC3)o1,-3%,13µM*,?,?,-13%
CC(Nc1cc(C)cc(C)c1)=[N+](C)CCNS(=O)(=O)c1ccc(Cl)cc1,.,-5%,.,-28%,.
Cc1cc(C)n(-c2nc3ccccc3c(=O)n2OCC(C)C)n1,.,2%,.,?,.
O=C(Nc1nnc(-c2ccccc2)o1)c1ccc(Cl)cc1,2%,1.4µM*,-3%,0.71µM*,-6%
CNS(=O)(=O)c1cc(-c2nnc(Nc3cc(C)ccc3C)c3ccccc23)ccc1C,-5%,.,-12%,.,-22%
CCN(CC)S(=O)(=O)c1ccc(C(=O)NCCSc2c[nH]c3ccccc23)cc1,16%,-12%,?,?,?
S=C1SCN(Cc2cccnc2)CN1Cc1cccnc1,-4%,5.6µM*,-4%,0.63µM*,2%
CSc1ccccc1NC(=S)NC1CCCCC1,4%,?,2%,3.5µM*,4%
Cc1ccc2nc(N(Cc3cccnc3)C(=O)c3ccco3)sc2c1,-12%,.,-13%,.,-16%
Cc1cccc(NC(=S)NC2CC3CCCC(C2)N3Cc2cccs2)c1 (configuration not stated),0%,?,3%,5µM*,-13%
CC(=C/c1ccccc1)/C=N/Nc1nc(N2CCCCC2)nc(N2CCCCC2)n1,1%,-13%,-5%,-25%,-5%
Fc1cccc(/C=N/n2c(C3CCCCC3)n[nH]c2=S)c1,.,8.9µM*,.,4µM*,.
COc1ccc(/C=C/C(=O)NC(=S)NNC(=O)c2ccco2)cc1,6%,?,?,3.2µM*,-11%
Cn1ncc(Br)c1C(=O)NC(=S)N1CCN(c2ccccn2)CC1,-16%,11µM*,-2%,6.3µM*,-5%
Cc1ccc(OCCn2c(=S)[nH]c3ccccc32)c(C(C)C)c1,.,4µM*,.,3.5µM*,.
O=C(O)Cc1ccc2sc(-c3ccccc3)nc2c1,7%,-13%,1%,-11%,3%
Clc1cccc(Cl)c1Cn1cnc(=NCc2ccco2)c2[nH]cnc21,2%,?,1%,18µM*,1%
Cc1cccc(-n2c(O)c(/C=N/NC(=O)c3ccccc3Cl)c3ccccc3c2=O)n1,1%,4.5µM*,-9%,6.3µM*,-7%
CCn1c2ccc(OC)cc2c2nc3ccccc3nc21,-10%,?,5%,-37%,-6%
O=C(C[n+]1ccc(C(=O)N/N=C/c2ccc(OCc3ccccc3)cc2)cc1)c1ccccc1,0%,?,6.3µM*,?,?
O=C(c1cnn(-c2ccc(F)cc2)c1-n1cccc1)N1CCN(c2cccc(Cl)c2)CC1,3%,.,-10%,.,-5%
CS(=O)(=O)c1ccc(C(=O)OCc2nnc(-c3ccc(Cl)cc3)o2)cc1[N+](=O)[O-],7%,-2%,?,10µM*,?
CC(NC(=O)Nc1ccc(O)cc1)(C(F)(F)F)C(F)(F)F,?,26%,22µM*,-13%,?
Cn1c(=O)c2cc(C(=O)N3CCN(c4ccc(Cl)cc4)CC3)sc2c2ccccc21,3%,.,-13%,.,-16%
